Sampled rows, rich in hits. Any-hit rate of the full collection: about 1%.
PTAP TSG101 blk – blocks PTAP/TSG101 interaction to inhibit HIV-1 budding | Fluorescence polarization, FITC-PTAP peptide / Tsg101 binding | Potency, µM (highest dose often 115 µM), without a hit: top-dose activity change, negative = inhibition, hits mostly inhibitors | 340,000 tested, under 10 active | AID 493005; active = well fitted inhibition curve with a large enough effect in the main read-out, with a control signal flat, not every such curve was filed as active; inconclusive = small, poorly fitted or top-dose-only effect, or effect the other way, or a change in a side signal; inactive = no such curve, though single readings can be large or run the other way; note: potency is the fitted concentration of half-maximal effect; % of control where 0% means no effect
Target sequence (Q99816 whole entry, looked up): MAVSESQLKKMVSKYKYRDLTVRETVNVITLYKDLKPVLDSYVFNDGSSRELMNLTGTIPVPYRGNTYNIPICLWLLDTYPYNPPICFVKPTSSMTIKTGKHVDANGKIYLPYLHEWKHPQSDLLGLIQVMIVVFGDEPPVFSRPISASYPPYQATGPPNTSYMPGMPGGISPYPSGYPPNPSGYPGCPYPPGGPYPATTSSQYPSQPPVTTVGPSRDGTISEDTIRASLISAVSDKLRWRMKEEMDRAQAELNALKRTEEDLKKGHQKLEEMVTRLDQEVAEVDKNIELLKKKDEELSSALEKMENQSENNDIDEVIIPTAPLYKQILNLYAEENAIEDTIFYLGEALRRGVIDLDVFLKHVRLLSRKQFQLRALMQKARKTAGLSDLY
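Steps: Tsg101 binding domain dispensed (10 uM final), compounds pinned in DMSO, FITC-labeled PTAP-motif peptide added (50 nM final); after 20 min binding at room temperature, polarization measured.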
KCNH2 3.1 inh – KCNH2 3.1 (human) potassium channel inhibition; U2OS KCNH2 3.1, thallium flux FluxOr; active compounds read low; activity change, % (tested at about 1.8 µM); 340,000 compounds, 0.95% hits; AID 720553;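 active = maximum activity change below -70%; inconclusive = maximum activity change from -70% to -50%; inactive = maximum activity change above -50%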;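 note: thallium influx rate constant from kinetic fluorescence after stimulation buffer; % is set by controls: 0 for no effect and ±100 for the full control effect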
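Channel expression came from 3.1 mutant virus (1.77 x 10^8 /mL) applied to suspended U2OS cells for 4 h. Flux was tracked with FluxOr dye plus Red40 quencher, and kinetic rate constants normalized to controls.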
KCNH2 WT inh – KCNH2 (human, wildtype) channel inhibition. U2OS, BacMam KCNH2, thallium flux FluxOr; active compounds read low. activity change, % at 1.84 µM. 340,000 compounds, 0.37% hits;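 active = maximum activity change below -70%; inconclusive = maximum activity change between -70% and -50%; inactive = maximum activity change above -50%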; note: % is set by controls: 0 for no effect and ±100 for the full control effect
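U2OS cells transduced with wild-type KCNH2 virus are loaded with FluxOr dye for 45 min, and thallium flux is measured in kinetic reads before and after stimulation buffer. Rate constants are normalized to DMSO controls.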
Glioma ERSR ind – ER stress response induction in glioma; U87-MG GRP78 promoter luciferase reporter, 16 h; Potency, µM, without a hit: top-dose activation, usual class: activators; 420,000 compounds, 0.02% hits; AID 602332; active = well fitted activation curve with a large enough effect; inconclusive = small, poorly fitted or top-dose-only effect; inactive = no such curve, though single readings can be large or run the other way; note: potency is the fitted concentration of half-maximal effect; series mostly up to about 76 µM; % of control where 0% means no effect; nearly all actives have a fitted effect of over 35% in size
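Stably transfected U87-MG human glioma cells carrying a GRP78-based luminescent sensor were seeded at 1000 cells/well, pin-dosed with compounds and incubated 16 h. Luciferase reagent was then added, and end-point luminescence was read after 10 min at room temperature.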
TRPML1 inh – human mucolipin-1 channel inhibition; Q9GZU1; TRPML1-inducible cells, Ca2+ dye fluorescence, FDSS; active compounds read low; inhibition of EC80 agonist-evoked calcium signal; activity change, negative = inhibition, % (no concentration beside the values); 390,000 compounds, 0.02% hits; in the data active = activity change below about -50%; inconclusive = between about -30% and that limit;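 note: stimulus is agonist 54-4 at its EC80 concentration; % is set by controls: 0 for no effect and ±100 for the full control effect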
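Calcium fluorescence in TRPML1-DL cells induced overnight with Tet: a 110 s read after compound pin addition, then a 110 s antagonist read after challenge with 54-4 at 4 uM final (EC80).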
TRPML1 agonist – human mucolipin-1 channel agonism; TRPML1-expressing cells, Ca2+ dye fluorescence, FDSS; Q9GZU1; AID 624414; activation, % (no concentration beside the values); 410,000 compounds, 0.12% hits; in the data active = activation above about 50%; inconclusive = mostly about 30% to 49%; note: 0% is about no effect
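Calcium fluorescence on an FDSS kinetic reader gave the read-out. Tet-induced TRPML1-DL cells were plated overnight, dye-loaded (Ca8 with quencher, 45-90 min, room temperature, dark), then read 110 s after compound addition, and again 110 s after 4uM final 54-4 (EC80).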
The depositor's hits bear a star.

What do the screens show for `Oc1cccc(/C=N/Nc2nn3cnnc3c3ccccc23)c1`?
PTAP TSG101 blk: -6%; KCNH2 3.1 inh: -114*; KCNH2 WT inh: 14; Glioma ERSR ind: 0%; TRPML1 inh: 89; TRPML1 agonist: 0

What do the screens show for `CC(=O)Nc1cccc(C(=O)/C=C/c2ccc(N(C)C)cc2)c1`?
PTAP TSG101 blk: inconclusive; KCNH2 3.1 inh: -31; KCNH2 WT inh: -37; Glioma ERSR ind: 3%; TRPML1 inh: inconclusive; TRPML1 agonist: 72*

What do the screens show for `O=C(CN(Cc1ccccc1Cl)C(=O)CNS(=O)(=O)c1ccccc1)NCC1CCCO1` (stereo not drawn)?
PTAP TSG101 blk: -1%; KCNH2 3.1 inh: -8; KCNH2 WT inh: -2; Glioma ERSR ind: -1%; TRPML1 inh: -2; TRPML1 agonist: 0

Results for Cc1cc(C)c(O)c(-c2n[nH]c3c2C(c2cccc(O)c2)N(Cc2ccco2)C3=O)c1 (stereo not drawn) ?
PTAP TSG101 blk: 2%; KCNH2 3.1 inh: 0; KCNH2 WT inh: -91*; Glioma ERSR ind: -16%

How did CCN(CC)/[N+]([O-])=N/Oc1ccc([N+](=O)[O-])cc1[N+](=O)[O-] do in these assays?
Glioma ERSR ind: -2%; TRPML1 inh: 20; TRPML1 agonist: 1

How did CC(C)c1ccc(/C=N/Nc2cc(N3CCOCC3)nc(N3CCOCC3)n2)cc1 do in these assays?
PTAP TSG101 blk: -1%; KCNH2 3.1 inh: -42; KCNH2 WT inh: 5; Glioma ERSR ind: -5%; TRPML1 inh: 14; TRPML1 agonist: 0

How did COc1cc2nc(NC3CCN(Cc4ccccc4)CC3)nc(N3CCCN(C)CC3)c2cc1OC do in these assays?
TRPML1 agonist: 0

How did Cc1ccc(NC(=O)CN2CCN(Cc3ccccc3)CC2)cc1 do in these assays?
PTAP TSG101 blk: -9%; KCNH2 3.1 inh: 7; KCNH2 WT inh: 6; Glioma ERSR ind: -5%; TRPML1 inh: -5; TRPML1 agonist: 1

What do the screens show for `O=C(NCC1CCC2(CCN(Cc3cnn(-c4ccc(F)cc4)c3)CC2)O1)c1ccccc1` (stereo not drawn)?
Glioma ERSR ind: 1%

How did CCOc1cc(/C=C2\CCCc3c2nc2ccccc2c3C(=O)O)ccc1OC do in these assays?
PTAP TSG101 blk: -1%; KCNH2 3.1 inh: -10; KCNH2 WT inh: 3; Glioma ERSR ind: -5%; TRPML1 inh: -11; TRPML1 agonist: 78*

Results for OCc1ccccc1OCCCN1CCC(Cc2ccccc2)CC1 ?
PTAP TSG101 blk: -2%; KCNH2 3.1 inh: -90*; KCNH2 WT inh: -3; Glioma ERSR ind: 1%; TRPML1 inh: 2; TRPML1 agonist: 1

Results for Cc1cc(C)nc(/N=C(\N)Nc2ccc(S(=O)(=O)O)cc2)n1 ?
PTAP TSG101 blk: -3%; KCNH2 3.1 inh: 2; KCNH2 WT inh: -13; Glioma ERSR ind: -4%; TRPML1 inh: 21; TRPML1 agonist: 0

Results for N#Cc1ccc(CN2CCN(CC(=O)NCCc3ccc(Cl)cc3Cl)CC2)cc1 ?
PTAP TSG101 blk: -2%; KCNH2 3.1 inh: -80*; KCNH2 WT inh: -79*; Glioma ERSR ind: -2%; TRPML1 inh: 51; TRPML1 agonist: 1

Results for COc1cc2c(cc1OC)C(c1ccc(C(F)(F)F)cc1)CC(=O)N2 (stereo not drawn) ?
PTAP TSG101 blk: -6%; KCNH2 3.1 inh: -5; KCNH2 WT inh: 4; Glioma ERSR ind: 1%; TRPML1 inh: -2; TRPML1 agonist: -1

How did COc1cc(OC)cc(C(=O)Nc2ccc(-c3nc4ccccc4o3)cc2)c1 do in these assays?
PTAP TSG101 blk: 0%; KCNH2 3.1 inh: -112*; KCNH2 WT inh: -44; Glioma ERSR ind: 2%; TRPML1 inh: -1; TRPML1 agonist: 1

What do the screens show for `Cc1cc(C)c2c(CN3CCN(Cc4ccc5c(c4)OCO5)CC3)cc(=O)oc2c1C`?
PTAP TSG101 blk: -1%; KCNH2 3.1 inh: -92*; KCNH2 WT inh: 24; Glioma ERSR ind: -4%; TRPML1 inh: 3; TRPML1 agonist: 1

How did Cc1ccc(S(=O)(=O)Nc2cc(C(F)(F)F)ccc2N2CCOCC2)cc1 do in these assays?
PTAP TSG101 blk: 0%; KCNH2 3.1 inh: -11; KCNH2 WT inh: 0; Glioma ERSR ind: 1%; TRPML1 inh: 12; TRPML1 agonist: inconclusive

Results for Cc1cccc(C)c1NC(=S)NCCc1ccc(O)c(O)c1 ?
PTAP TSG101 blk: 0%; KCNH2 3.1 inh: 9; KCNH2 WT inh: -11; Glioma ERSR ind: 16µM*; TRPML1 inh: 0; TRPML1 agonist: 0

How did Cc1cn2cc(CNC(=O)CN3Cc4ccccc4OC(c4ccccc4F)C3)nc2s1 (stereo not drawn) do in these assays?
Glioma ERSR ind: 1%

What do the screens show for `O=S(=O)(NC1CCCCC1N1CCCCC1)c1ccccc1` (stereo not drawn)?
PTAP TSG101 blk: -5%; KCNH2 3.1 inh: 6; KCNH2 WT inh: -2; Glioma ERSR ind: -2%; TRPML1 inh: -4; TRPML1 agonist: 2

Results for COc1ccccc1C1CN(CCNC(=O)c2cnsn2)Cc2ccccc2O1 (stereo not drawn) ?
Glioma ERSR ind: -3%

How did O=C(Nc1ccc(Br)cn1)c1cccc(C(=O)Nc2ccc(Br)cn2)c1 do in these assays?
PTAP TSG101 blk: 2%; KCNH2 3.1 inh: -77*; KCNH2 WT inh: 10; Glioma ERSR ind: -7%; TRPML1 inh: -17; TRPML1 agonist: 0

What do the screens show for `CN(Cc1ccc(C(C)(C)C)cc1)c1cccc2ccccc12`?
Glioma ERSR ind: -3%

Results for COc1ccc(C)cc1NC(=O)CN1CCN(C/C=C/c2ccccc2)CC1 ?
PTAP TSG101 blk: -1%; KCNH2 3.1 inh: -102*; KCNH2 WT inh: -98*; Glioma ERSR ind: -4%; TRPML1 inh: -16; TRPML1 agonist: 2

What do the screens show for `CCC(COC)NC(=O)c1cnn(-c2ncc3c(n2)-c2ccccc2CC3)c1C` (stereo not drawn)?
Glioma ERSR ind: -1%

What do the screens show for `Cc1ccc2nc(-c3ccc(-c4cccc(Cl)c4)cc3)c(NCc3ccccc3)n2c1`?
PTAP TSG101 blk: -5%; KCNH2 3.1 inh: -78*; KCNH2 WT inh: -1; Glioma ERSR ind: 4%; TRPML1 inh: -14; TRPML1 agonist: 0

Results for CCn1cc(C2=NC(c3ccccc3)CO2)c2ccccc21 (stereo not drawn) ?
PTAP TSG101 blk: -6%; KCNH2 3.1 inh: 1; KCNH2 WT inh: 9; Glioma ERSR ind: 4%; TRPML1 inh: 3; TRPML1 agonist: 0

What do the screens show for `COc1ccccc1C(=O)NC(=S)NNC(=O)c1sc2ccccc2c1Cl`?
PTAP TSG101 blk: -2%; KCNH2 3.1 inh: -12; KCNH2 WT inh: -9; Glioma ERSR ind: -1%; TRPML1 inh: 1; TRPML1 agonist: 51*

How did Cc1ccc(NC(=O)CSc2nnc(COc3ccc(C#N)cc3)n2-c2ccccc2)cc1C do in these assays?
PTAP TSG101 blk: -4%; KCNH2 3.1 inh: -71*; KCNH2 WT inh: -13; Glioma ERSR ind: -3%; TRPML1 inh: 26; TRPML1 agonist: 3

Compound activity deposited in PubChem BioAssay by National Center for Advancing Translational Sciences (NCATS).
